Source: PubChem
The entries come from a sample that favours hits as a whole.
AmpC inh detg: qHTS Inhibitors of AmpC Beta-Lactamase (assay with detergent); P00811; AmpC hydrolysis of nitrocefin, absorbance 480 nm, 0.01% Triton; Potency, µM (titrated, usually from 114 µM), without a hit: at the highest dose activity change, negative = inhibition, usual class: inhibitors; 0.041% of 370,000 active; AID 485294, 2010;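 also: potency is read from the fitted curve at half-maximal effect; 0% = no-compound wells and -100% = no-enzyme wells; nearly all actives have a fitted effect of over 25% in size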
Target sequence (P00811 whole entry, looked up): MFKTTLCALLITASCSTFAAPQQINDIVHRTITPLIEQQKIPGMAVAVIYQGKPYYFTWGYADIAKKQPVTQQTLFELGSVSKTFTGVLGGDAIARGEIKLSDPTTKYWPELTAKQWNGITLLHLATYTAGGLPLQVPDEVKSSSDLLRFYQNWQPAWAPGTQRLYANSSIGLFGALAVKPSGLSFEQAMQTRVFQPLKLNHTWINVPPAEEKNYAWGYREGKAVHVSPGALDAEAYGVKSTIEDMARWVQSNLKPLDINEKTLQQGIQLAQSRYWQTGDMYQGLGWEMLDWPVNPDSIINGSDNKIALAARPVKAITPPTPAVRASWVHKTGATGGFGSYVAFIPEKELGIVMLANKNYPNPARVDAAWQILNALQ
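20 mM phosphate pH 7.0 + 0.01% (detergent screen) or 0.0001% Triton X-100; 5.3 nM AmpC reagent; cpd preinc 15 min RT; nitrocefin (800 uM stock) to start; A480 q20 s × 4 min; Activity was normalised to no-enzyme and no-compound control wells.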
CHX counter: Cycloheximide Counterscreen for Small Molecule Inhibitors of Shiga Toxin; cell reporter, cycloheximide protein synthesis inhibition counterscreen; max response, %; 12% of 300,000 active; in the data active = max response mostly above about 13%, no sharp cut-off; inactive = mostly below about 14%; also: read at 38.3 µM for the half of the compounds with a filed dose; 0% is about no effect
AmpC inh no detg: qHTS Inhibitors of AmpC Beta-Lactamase (assay without detergent). P00811. AmpC nitrocefin hydrolysis, absorbance 480 nm, 0.0001% Triton. Potency, µM (series often up to 57.1 µM), without a hit: top-dose activity change, negative = inhibition, actives largely listed as inhibitors. 0.52% of 330,000 active;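 also: potency is read from the fitted curve at half-maximal effect; plate controls were no compound for no effect and no enzyme for full effect; nearly all actives have a fitted effect of over 20% in size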
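20 mM phosphate pH 7.0 + 0.01% (detergent screen) or 0.0001% Triton X-100; 5.3 nM AmpC reagent; cpd preinc 15 min RT; nitrocefin (800 uM stock) to start; A480 q20 s × 4 min; Activity was normalised to no-enzyme and no-compound control wells.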
NS1 inh: qHTS Assay for Inhibitors of Influenza NS1 Protein Function; AID 2326, 2010; 0.4% of 270,000 active; Potency, µM (titrated, usually from 46.1 µM), inactives show top-dose activity, positive = more growth; calls by dose curve; also: potency is read from the fitted curve at half-maximal effect; actives are rising curves; nearly all actives have a fitted effect of over 50% in size
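OD600 was taken as the measure of yeast growth restored by compound in an NS1-expressing S. cerevisiae strain. Cells had been washed out of glucose medium and diluted 1:100 into galactose -URA medium, pH 6.0.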
Shiga toxin inh: A qHTS for Small Molecule Inhibitors of Shiga Toxin; Vero cells, Shiga toxin protein synthesis inhibition reporter; inhibition, % at 38.7 µM; 9.2% of 290,000 active; in the data active = inhibition mostly above about 28%, no sharp cut-off; inactive = mostly below about 43%; also: 0% is about no effect
* = called active by the depositor; ? = inconclusive; . = no result given. Unless noted, calls follow the shape of the dose curve; as a rule, active = well fitted curve in the direction sought with a large enough effect; inconclusive = small, poorly fitted or top-dose-only effect, or another doubt; inactive = no such curve, though single readings can be large; an effect the other way counts as inactive or inconclusive.

SMILES | AmpC inh detg | CHX counter | AmpC inh no detg | NS1 inh | Shiga toxin inh
Cc1cccc(N2C(=O)CC(N3CCN(c4ccccn4)CC3)C2=O)c1 (stereo not drawn) | 4% | -2 | 3% | -2% | 16
CCc1ccc(Nc2n[n+](-c3ccccc3)c(-c3ccc(OCc4ccccc4)cc3)s2)cc1 | -16% | 19* | -37% | -26% | 14
COc1ccc(OC)c(-c2csc(NC(=O)Cc3ccccc3F)n2)c1 | ? | 28* | -25% | -25% | 41*
COc1ccccc1N=c1oc2c(OC)cccc2cc1C(=O)NCc1ccco1 | -4% | 48* | -8% | 9% | 115*
O=C(NC(=S)Nc1ccc2c(c1)OCO2)c1ccccc1 | 5% | 47* | -33% | -3% | 102*
CSc1nsc(/C=C/Nc2ccc(C)c(C)c2)c1C#N | -1% | 28 | ? | . | 45*
O=C1CC(CC(=O)N/N=C/c2ccccc2[N+](=O)[O-])=NN1 | ? | -2 | -21% | 6.3µM* | -13
CCOC(=O)c1sc(NC(=O)CC2OC(=O)c3ccccc32)nc1C (stereo not drawn) | ? | . | -34% | . | .
CCOC(=O)c1cc2n(n1)C(C(F)(F)F)CC(C)N2 (stereo not drawn) | -15% | 12* | -9% | 9% | 13
O=C(CCc1nnc(CCCCc2ccccc2)o1)NCCn1cccn1 | 1% | -1 | 18% | 1% | -19
O=C(COC(=O)c1cc(S(=O)(=O)N2CCCCC2)ccc1N1CCOCC1)c1ccc(F)cc1 | ? | . | 43% | . | .
CC(=O)c1cccc(NC(=O)c2noc3c2CCCC3)c1 | 24% | . | . | . | .
Cc1ccc(NC(=O)c2[nH]cnc2C(=O)NN)cc1 | -6% | 26* | 10% | 13% | 71*
Nc1c(C(=O)O)sc2nc(-c3ccccc3)cc(-c3ccccc3)c12 | -8% | -4 | -41% | -2% | -2
COc1ccc(NC(=O)Cn2cnc3ccc(S(=O)(=O)N4CCC(C)CC4)cc3c2=O)cc1Cl | 6% | . | . | . | .
O=C(NCCn1cc(SCc2ccccc2)c2ccccc21)c1c(F)cccc1F | ? | 7 | -4% | -16% | 25
NS(=O)(=O)c1ccc(CCNC(=O)c2ccc3c(c2)OCO3)cc1 | 0% | -4 | -15% | 13% | -5
CS(=O)(=O)c1[nH]nc(-c2cccc(Cl)c2)c1C#N | 2% | 2 | -29% | 7% | 16
N/C(=N\OC(=O)/C=C/c1ccccc1Cl)c1cccnc1 | -8% | 63* | 29% | 1% | 112*
COc1ccc(C(=O)NCCn2ccc3ccccc32)cc1OC | ? | 18* | -13% | -35% | 23
NC(=O)c1ccccc1N/C=C/C(=O)c1ccc(Cl)cc1 | 3% | 52* | -26% | -75% | 49*
N#C/C(=C\c1ccc(-c2ccccc2)o1)C(=O)Nn1cnnc1 | -11% | -4 | -20% | 15% | -10
Cc1cc(C)c(NC(=O)CSc2nc(=O)n(Cc3cccnc3)c3c2CCC3)c(C)c1 | -2% | . | . | . | .
O=C(c1ccccc1)N1CCC(=O)N1c1ccccc1 | -5% | -2 | -13% | -4% | 13
Cc1ccc(NCc2nc3ccccc3n2C)cc1C | -22% | 46* | -7% | -10% | .
SMILES | AmpC inh detg | CHX counter | AmpC inh no detg | NS1 inh | Shiga toxin inh
COc1ccc(/C(C)=N/Nc2nncc3ccccc23)cc1 | -6% | 27* | -25% | 2% | 63*
COc1ccc(OC)c(NC(=O)CCCOc2cc(=O)n(C)c3ccccc23)c1 | -15% | . | . | . | .
Cc1ccc(NC(=O)c2ccccc2Br)c(C(=O)c2ccccc2)c1 | 8% | . | . | . | .
CC1(c2cnc(Nc3ccccc3)s2)CCC(=O)O1 (stereo not drawn) | 9% | 34* | . | ? | 64*
Clc1cccc(/C=N\Nc2nccs2)c1 | -10% | 20* | -52% | ? | 65
O=C(NCc1ccccc1)C(=O)NCC(c1ccco1)S(=O)(=O)c1ccccc1 (stereo not drawn) | 1% | . | . | . | .
c1ccc2c(c1)CCN(c1nc3cc4c(cc3s1)OCO4)C2 | -6% | 40* | -13% | -31% | 97*
Cc1cc(C(=O)N/N=C/c2cccc([N+](=O)[O-])c2)c(C)o1 | -2% | 6 | -5% | -4% | 1
N/C(=N\OC(=O)c1ccc(Cl)cc1Cl)c1cccnc1 | 2% | 35* | -5% | -7% | 91*
Cc1ccc(C(=O)N/N=C\c2ccccn2)cn1 | 4% | 40* | -7% | -4% | 63*
